Screening results deposited in PubChem BioAssay by National Center for Advancing Translational Sciences (NCATS).
Sampled rows, rich in hits. Any-hit rate of the full collection: about 3.1%.
mIDH1 inhibitor: blocks human mutant IDH1 R132H enzyme. O75874. IDH1-R132H enzyme, NADPH consumption, diaphorase/resazurin fluorescence. Potency, µM (highest dose often 76.6 µM), actives largely listed as inhibitors. 0.093% of 390,000 active. AID 602179; further: nearly all actives have a fitted effect of over 65% in size
Target sequence (O75874 whole entry R132H, stated change not applied): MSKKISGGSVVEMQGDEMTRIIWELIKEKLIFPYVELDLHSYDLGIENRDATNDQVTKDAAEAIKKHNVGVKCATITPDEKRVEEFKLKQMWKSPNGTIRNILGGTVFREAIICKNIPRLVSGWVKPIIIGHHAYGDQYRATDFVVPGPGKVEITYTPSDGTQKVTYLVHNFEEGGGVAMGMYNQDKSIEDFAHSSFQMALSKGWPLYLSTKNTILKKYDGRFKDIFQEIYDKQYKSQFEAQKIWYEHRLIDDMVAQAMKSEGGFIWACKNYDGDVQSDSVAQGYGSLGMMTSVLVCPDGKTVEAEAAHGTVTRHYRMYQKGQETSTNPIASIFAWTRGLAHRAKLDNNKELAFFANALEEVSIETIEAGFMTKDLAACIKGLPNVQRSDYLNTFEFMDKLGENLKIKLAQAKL
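IDH1-R132H (0.5 ug/mL dispensed) in pH 7.5 Tris buffer was preincubated 30 min with compound, then given a substrate mix of 0.016 mM NADPH and 2 mM alpha-KG for 80 min at room temperature; remaining NADPH was read by diaphorase/resazurin fluorescence.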
Nrf2 inh: blocks Nrf2 signaling; A549 ARE-Fluc reporter, luciferase luminescence, 18-24 h; Potency, µM (top dose mostly 46 µM), actives largely listed as inhibitors; AID 504444; 2.1% of 360,000 active; further: nearly all actives have a fitted effect of over 60% in size
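A549 ARE_Fluc cells (5000/well, 5% FBS OPTI-MEM) pre-incubated 2 h, then treated with compounds 18-24 h at 37C/5% CO2 in concentration-response. CellTiter-Fluor viability read first; BugLite luciferase luminescence after 15 min at room temperature gives Nrf2 activity.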
rTrxR1 inhibitor: blocks rat thioredoxin reductase 1; O89049; recombinant rTrxR1, NADPH fluorescence consumption, selenite substrate; Potency, µM (top dose mostly 114 µM), usual class: inhibitors; 1% of 390,000 active; AID 588453; further: nearly all actives have a fitted effect of over 65% in size
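Rat TrxR1 (90 nM in the dispensed reagent) was pre-reduced with 400 uM NADPH for 5 min at room temperature, then incubated with compound for 15 min. After 400 uM selenite was added, NADPH fluorescence (Ex 340/Em 450 nm) was followed for 8 min.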
A549 tox: counter-screen for Nrf2 inhibitors: cytotoxicity in A549 cells; 0.16% of 390,000 active; Potency, µM (titrated, usually from 46 µM), usual class: inhibitors; A549 ARE-Fluc cells, CellTiter-Fluor viability, 18-24 h
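A549 ARE_Fluc cells in 5% FBS OPTI-MEM were exposed to compounds in concentration-response for 18-24 h at 37 deg C. Viability was read by CellTiter-Fluor fluorescence (Ex 405/Em 525) after 30 min, before the luciferase read.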
Mito fusion act: inhibitors of mitochondrial division or activators of mitochondrial fusion. 0.23% of 320,000 active. Potency, µM (highest dose often 46.1 µM), actives largely listed as activators. S. cerevisiae fusion-defective mutant growth rescue, CellTiterGlo 48 h. AID 485298; further: nearly all actives have a fitted effect of over 45% in size
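Temperature-sensitive fusion-defective S. cerevisiae (e.g. fzo1-1, mgm1-5) were grown with compound in YPEG medium (3% ethanol, 3% glycerol) for 48 hours at 37C. Growth rescue was measured as viability by CellTiterGlo luminescence after 10 minutes at ambient.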
TrxR1 substrate: rat thioredoxin reductase 1 substrate activity; O89049; purified TrxR1 substrate turnover, NADPH consumption readout; Potency, µM (highest dose often 114 µM); 0.01% of 390,000 active; further: nearly all actives have a fitted effect of over 50% in size
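Rat TrxR1, dispensed at 90 nM, was prereduced with 400 uM NADPH (final) for 5 min at ~22 deg C, then incubated with compound 15 min before 400 uM selenite. A first-read NADPH fluorescence drop versus no-compound background flagged substrates.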
Hits are given with their value. The call rests on the fitted dose curve; in most records, active means well fitted curve in the direction sought with a large enough effect; inconclusive means small, poorly fitted or top-dose-only effect, or another doubt; inactive means no such curve, though single readings can be large; an effect the other way counts as inactive or inconclusive.

How did COc1cccc(C(=O)N/N=C(/c2ccccc2)c2ccccn2)c1 do in these assays?
mIDH1 inhibitor: inactive; Nrf2 inh: 10µM; rTrxR1 inhibitor: inactive; A549 tox: inconclusive; Mito fusion act: inactive; TrxR1 substrate: inactive

Results for CCCNS(=O)(=O)c1ccc(OCC(=O)N2CCN(Cc3ccc4c(c3)OCO4)CC2)cc1 ?
mIDH1 inhibitor: inactive; Nrf2 inh: 8.2µM; rTrxR1 inhibitor: inactive; A549 tox: inactive; Mito fusion act: inactive; TrxR1 substrate: inactive

Results for CCCCn1c(O)c(C(CC)=Nc2ccc(OCC)cc2)c(=O)[nH]c1=O ?
mIDH1 inhibitor: inactive; Nrf2 inh: 13µM; rTrxR1 inhibitor: inactive; A549 tox: inactive; Mito fusion act: inactive; TrxR1 substrate: inactive

How did Cc1cccc(N2C(=O)CSC23C(=O)N(CC(=O)Nc2cccc(Cl)c2)c2ccccc23)c1 (configuration not stated) do in these assays?
mIDH1 inhibitor: inactive; Nrf2 inh: inconclusive; rTrxR1 inhibitor: inactive; A549 tox: inactive; TrxR1 substrate: inactive

How did CCN(CC)c1ccc(/C=C2/C(=O)NC(=O)N(Cc3ccco3)C2=O)cc1 do in these assays?
mIDH1 inhibitor: inactive; Nrf2 inh: inactive; rTrxR1 inhibitor: 35µM; A549 tox: inactive; Mito fusion act: inactive; TrxR1 substrate: inactive

What do the screens show for `COc1c(C)cc(Br)cc1C(=O)Nc1ccc(-c2nc3ncccc3o2)cc1`?
mIDH1 inhibitor: inactive; Nrf2 inh: inconclusive; rTrxR1 inhibitor: inactive; A549 tox: inactive; TrxR1 substrate: inactive

Results for O=C(c1ccc(CS(=O)(=O)c2ccccc2)o1)N1CCC2(CC1)OCCO2 ?
mIDH1 inhibitor: inactive; Nrf2 inh: inactive; rTrxR1 inhibitor: 28µM; A549 tox: inactive; Mito fusion act: inactive; TrxR1 substrate: inactive

How did CCCC(=O)NC(Oc1ccc(Cl)cc1Cl)C(Cl)(Cl)Cl (configuration not stated) do in these assays?
mIDH1 inhibitor: inactive; Nrf2 inh: inactive; rTrxR1 inhibitor: inactive; A549 tox: inactive; Mito fusion act: inactive; TrxR1 substrate: inactive

What do the screens show for `Clc1ccc(COC(Cn2ccnc2)c2ccc(Cl)cc2Cl)c(Cl)c1` (configuration not stated)?
mIDH1 inhibitor: inconclusive; Nrf2 inh: inconclusive; rTrxR1 inhibitor: inactive; A549 tox: inactive; Mito fusion act: 3.5µM; TrxR1 substrate: inactive

What do the screens show for `CCCC(=O)NC(Oc1ccccc1Cl)C(Cl)(Cl)Cl` (configuration not stated)?
mIDH1 inhibitor: inactive; Nrf2 inh: inactive; rTrxR1 inhibitor: 16µM; A549 tox: inactive; Mito fusion act: inactive; TrxR1 substrate: inactive

What do the screens show for `Cc1oc(-c2ccccc2F)nc1CS(=O)(=O)CC(=O)N1CCN(c2cccc(C(F)(F)F)c2)CC1`?
mIDH1 inhibitor: inactive; Nrf2 inh: inconclusive; rTrxR1 inhibitor: inactive; A549 tox: inactive; TrxR1 substrate: inactive

Results for O=C1NC(=O)N(Cc2ccco2)C(=O)/C1=C/c1ccc(-c2cccc([N+](=O)[O-])c2)o1 ?
mIDH1 inhibitor: inactive; Nrf2 inh: inactive; rTrxR1 inhibitor: 40µM; A549 tox: inactive; Mito fusion act: inactive; TrxR1 substrate: inactive

Results for N=c1c2c(n(Cc3ccc(Cl)cc3Cl)c3c1CCC3)CCCC2 ?
mIDH1 inhibitor: inactive; Nrf2 inh: 13µM; rTrxR1 inhibitor: inactive; A549 tox: inconclusive; Mito fusion act: inactive; TrxR1 substrate: inactive

Results for COc1ccc(C(=O)NCCn2cc(SC(C)c3ccccc3)c3ccccc32)cc1OC (configuration not stated) ?
mIDH1 inhibitor: inactive; Nrf2 inh: 23µM; rTrxR1 inhibitor: inactive; A549 tox: inactive; TrxR1 substrate: inactive

Results for O=c1c2ccccc2nc2n1CCS2(=O)=O ?
mIDH1 inhibitor: inactive; Nrf2 inh: inactive; rTrxR1 inhibitor: inconclusive; A549 tox: inactive; Mito fusion act: inactive; TrxR1 substrate: inactive

Results for O=C(Cn1c(=O)oc2ccccc21)NCCc1ccccc1 ?
mIDH1 inhibitor: inactive; Nrf2 inh: inactive; rTrxR1 inhibitor: inactive; A549 tox: inactive; Mito fusion act: inactive; TrxR1 substrate: inactive

What do the screens show for `C/C=C1/C[C@@H](C)[C@@](C)(O)C(=O)OCC2=CCN3CC[C@@H](OC1=O)[C@@H]23`?
Nrf2 inh: inactive; rTrxR1 inhibitor: inconclusive; A549 tox: inactive; TrxR1 substrate: inactive

What do the screens show for `Brc1c(Br)c(Br)c2n[nH]nc2c1Br`?
rTrxR1 inhibitor: inactive; Mito fusion act: 4.6µM; TrxR1 substrate: inactive

Results for CC12CC[C@H]3[C@@H](CCC4(O)C[C@H](O)CCC34/C=N/NC(=O)c3ccccc3O)C1(O)CCC2C1=CC(=O)OC1 (some centres not stated) ?
mIDH1 inhibitor: inactive; Nrf2 inh: inconclusive; rTrxR1 inhibitor: inactive; A549 tox: inactive; Mito fusion act: inactive; TrxR1 substrate: inactive

How did c1ccc(-c2ccc(C(c3ccccc3)n3ccnc3)cc2)cc1 (configuration not stated) do in these assays?
mIDH1 inhibitor: inconclusive; Nrf2 inh: inconclusive; rTrxR1 inhibitor: inactive; A549 tox: inactive; Mito fusion act: 14µM; TrxR1 substrate: inactive

What do the screens show for `COc1cc(OC)cc(C(=O)Nc2ccc(Br)cc2C(=O)c2ccccc2)c1`?
mIDH1 inhibitor: inactive; Nrf2 inh: inactive; rTrxR1 inhibitor: inactive; A549 tox: inactive; Mito fusion act: inactive; TrxR1 substrate: inactive

Results for CCCOP(=O)(c1ccc(N(C)C)cc1)C(O)c1ccc(Cl)cc1Cl (configuration not stated) ?
mIDH1 inhibitor: inactive; Nrf2 inh: inconclusive; rTrxR1 inhibitor: inactive; A549 tox: inactive; Mito fusion act: inactive; TrxR1 substrate: inactive

How did Oc1ccc(-[n+]2c(-c3ccccc3)cc(-c3ccccc3)cc2-c2ccccc2)cc1 do in these assays?
mIDH1 inhibitor: inactive; Nrf2 inh: inactive; rTrxR1 inhibitor: inactive; A549 tox: inactive; Mito fusion act: inactive; TrxR1 substrate: inactive

Results for N#CC(C#N)=NNc1ccc([N+](=O)[O-])cc1 ?
mIDH1 inhibitor: inactive; Nrf2 inh: inactive; rTrxR1 inhibitor: 22µM; A549 tox: 21µM; Mito fusion act: inactive; TrxR1 substrate: inconclusive

What do the screens show for `Cc1ccc(S(=O)(=O)N2CCC(=O)N(CCOC(=O)Nc3cccc(Cl)c3)CC2)cc1`?
mIDH1 inhibitor: inactive; Nrf2 inh: inconclusive; rTrxR1 inhibitor: inactive; A549 tox: inactive; Mito fusion act: inactive; TrxR1 substrate: inactive

How did Cc1cccc(OCCn2cccc2/C=C2/C(=O)NC(=O)N(Cc3ccco3)C2=O)c1 do in these assays?
mIDH1 inhibitor: inactive; Nrf2 inh: inconclusive; rTrxR1 inhibitor: 35µM; A549 tox: inactive; Mito fusion act: inactive; TrxR1 substrate: inactive

What do the screens show for `O=C1NC(=S)NC(=O)C1=Cc1cccn1-c1ccc(O)cc1`?
mIDH1 inhibitor: inactive; Nrf2 inh: inactive; rTrxR1 inhibitor: 20µM; A549 tox: inactive; Mito fusion act: inactive; TrxR1 substrate: inactive

What do the screens show for `O=C(O)CNC(=O)C(CS)Cc1ccccc1` (configuration not stated)?
mIDH1 inhibitor: inactive; Nrf2 inh: 10µM; rTrxR1 inhibitor: inactive; A549 tox: inactive; Mito fusion act: inactive; TrxR1 substrate: inactive
